HepG2 viability: qHTS for Inhibitors of TGF-b: Cytotox Counterscreen; Potency, µM (titrated, usually from 46.1 µM), for the others: at the top dose activity change, negative = cytotoxicity, usual class: cytotoxic; HepG2 CAGA-GFP viability, ATP luminescence, 18 h; 0.76% of 410,000 active
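CellTiter-Glo luminescence gave cytotoxicity after 18 hours at 37 degrees C. The cells were HepG2 CAGA-GFP in 1% FBS DMEM, stimulated with 500 pg/mL TGF-beta after compound addition. %Activity was normalised to no-cell wells (complete cell-killing) and DMSO (no toxicity), and curves were fitted and classified.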
TGFb inhibitor: qHTS for Inhibitors of TGF-b. AID 588855, 2011. HepG2 CAGA-GFP TGF-b/SMAD3 reporter, GFP fluorescence, 18 h; TGF-beta stimulated, 500 pg/mL final. 1.2% of 410,000 active. Potency, µM (top dose mostly 46.1 µM), for inactives: top-dose activity, negative = inhibition, most hits filed as inhibitors; note: % is set by controls: 0 for no effect and ±100 for the full control effect; nearly all actives have a fitted effect of over 65% in size
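HEPG2 CAGA-GFP, 1000 cells/well; 2 h settle, 37 C; cpd via pin tool; TGF-b 500 pg/mL final; 18 h, 37 C; GFP imaging ex488/em500-530; %Activity normalised to -TGF-b and +DMSO controls; CRC fit, curve class.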
ATXN viability: Viability Counterscreen for Primary qHTS for Inhibitors of ATXN expression; AID 651635, 2014; 0.49% of 400,000 active; Potency, µM (highest dose often 56.7 µM), usual class: cytotoxic; S2 cells (HEK-293 line with an ATXN2-luciferase reporter) viability, CellTiter-Fluor protease fluorescence, 24 h; note: nearly all actives have a fitted effect of over 40% in size
ATXN2 expr inh: Primary qHTS for Inhibitors of ATXN expression. HEK-293 ATXN2-luciferase reporter, luminescence, 24 h. Potency, µM (doses to about 57 µM), inactives show at the top dose activity change, negative = inhibition, hits mostly inhibitors. 0.72% of 360,000 active. AID 1745845, 2022; note: % is set by controls: 0 for no effect and ±100 for the full control effect; nearly all actives have a fitted effect of over 55% in size
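ATXN2-luciferase reporter cells (luciferase flanked by upstream and downstream ATXN2 gene portions) were treated 24 h at 37 °C with compounds at up to 57 uM. SteadyGlo luminescence gave expression; GF-AFC fluorescence gave viability.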
KB-3-1 cytotox: qHTS assay for MDR1-selective chemotherapeutics: Primary screen using the parental adenocarcinoma cell KB-3-1. 1.4% of 400,000 active. KB-3-1 viability, CellTiter-Glo ATP luminescence, 72 h. AID 1347075, 2019. Potency, µM (top dose mostly 46.1 µM), most hits filed as cytotoxic; note: % is set by controls: 0 for no effect and ±100 for the full control effect; nearly all actives have a fitted effect of over 60% in size
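Multi-concentration cytotoxicity screen in KB-3-1 cells grown in DMEM lacking phenol red with 10% FBS. After 72 h at 37 °C with compound, ATP-dependent luminescence was recorded.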
KB-V1 MDR tox: qHTS assay for MDR1-selective chemotherapeutics: Primary screen using the drug-selected MDR subline cells KB-V1 | KB-V1 MDR cells viability, CellTiter-Glo, 72 h | Potency, µM (titrated, usually from 46.1 µM), most hits filed as cytotoxic | 3.4% of 400,000 active; note: % is set by controls: 0 for no effect and ±100 for the full control effect; nearly all actives have a fitted effect of over 60% in size
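Cytotoxicity toward P-gp-expressing KB-V1 cells was determined as loss of CellTiter-Glo luminescence after 72 h at 37 degrees C. Compounds were tested in quantitative HTS format across a concentration range, with curves fitted to normalized data.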
* marks the source's active call; other numbers are inactive results. Only some compounds are listed: those with a hit (about 5.9% of all), similar ones and a draw of the others. Calls come from the whole dose curve; as a rule, active = well fitted curve in the direction sought with a large enough effect; inconclusive = small, poorly fitted or top-dose-only effect, or another doubt; inactive = no such curve, though single readings can be large; an effect the other way counts as inactive or inconclusive. Potency is the fitted concentration of half-maximal effect.

For O=C(/C=C/c1ccc2c(c1)OCO2)c1c(O)n(CCc2ccccc2)c(=O)[nH]c1=O the results were HepG2 viability -6.8%, TGFb inhibitor 4.4%, ATXN viability inactive, ATXN2 expr inh -13.2%, KB-3-1 cytotox inconclusive and KB-V1 MDR tox 13µM*.
`O=C1NCN(c2ccccc2)C12CCN(C(CCc1ccccc1)c1nnnn1C1CCCC1)CC2` (stereo unspecified) gave HepG2 viability -31.6%, TGFb inhibitor 11.2µM*, ATXN viability 31.6µM*, ATXN2 expr inh inconclusive, KB-3-1 cytotox inconclusive and KB-V1 MDR tox inconclusive.
Clc1ccc(CO[C@@H](Cn2ccnc2)c2ccc(Cl)cc2Cl)cc1 was read as ATXN viability inactive.
`Cc1ccc(/C=C2\C(=O)NC(=S)N(c3ccccc3F)C2=O)s1` gave HepG2 viability -108.6%, TGFb inhibitor inconclusive, ATXN viability inconclusive, ATXN2 expr inh 31.6µM*, KB-3-1 cytotox inconclusive and KB-V1 MDR tox inactive.
For CCOc1ccc2nc(N3CCC(C(=O)N4CCC5(CC4)OCCO5)CC3)sc2c1 the results were HepG2 viability -9.5%, TGFb inhibitor 22.0%, ATXN viability inactive, ATXN2 expr inh 13.6%, KB-3-1 cytotox inconclusive and KB-V1 MDR tox 2.91µM*.
Screening C[C@@H]1O[C@@H](O[C@H]2C[C@@H](O)[C@]3(CO)[C@H]4[C@H](O)C[C@]5(C)[C@@H](C6COC(=O)C6)CC[C@]5(O)[C@@H]4CC[C@]3(O)C2)[C@H](O)[C@H](O)[C@H]1O (stereo partly specified) returned HepG2 viability -50.5%, TGFb inhibitor inconclusive, ATXN viability inconclusive, ATXN2 expr inh 0.562µM*, KB-3-1 cytotox inconclusive and KB-V1 MDR tox 1.64µM*.
CCN(CC)C(=O)c1ccc(NC(=O)c2cccc(F)c2)cc1 was read as HepG2 viability -7.5%, TGFb inhibitor 7.7%, ATXN viability inactive, ATXN2 expr inh 48.6%, KB-3-1 cytotox inactive and KB-V1 MDR tox 20.6µM*.
Screening C/C=C1\C[N@@+]2(C)CC[C@@]34C(=C(C=O)[C@H]1C[C@H]32)Nc1ccccc14 returned ATXN viability inactive.
`O=C1NCN(c2ccccc2)C12CCN(C(CCc1ccccc1)c1nnnn1C1CCCCC1)CC2` (stereo unspecified) gave HepG2 viability -49.5%, TGFb inhibitor 12.6µM*, ATXN viability inconclusive, ATXN2 expr inh inconclusive, KB-3-1 cytotox inconclusive and KB-V1 MDR tox inconclusive.
O=C1NCN(c2ccccc2)C12CCN(C(c1cccs1)c1nnnn1C1CCCC1)CC2 (stereo unspecified) was read as HepG2 viability -4.8%, TGFb inhibitor inconclusive, ATXN viability inconclusive, ATXN2 expr inh inconclusive, KB-3-1 cytotox inactive and KB-V1 MDR tox inactive.
CCC(C)C(C)(COC(N)=O)COC(N)=O (stereo unspecified) was read as ATXN viability inactive and ATXN2 expr inh 2.2%.
COc1cccc(OC)c1C1=NCC(=O)Nc2c1oc1ccc(Br)cc21 was read as HepG2 viability -20.5%, TGFb inhibitor 15.8µM*, ATXN viability inconclusive, ATXN2 expr inh 0.0%, KB-3-1 cytotox inactive and KB-V1 MDR tox inconclusive.
`Cc1ccc(C(=O)Nc2ccc(Cl)cc2C(=O)c2ccccc2)cc1` gave HepG2 viability -21.4%, TGFb inhibitor -6.3%, ATXN viability inactive, ATXN2 expr inh -5.6%, KB-3-1 cytotox inactive and KB-V1 MDR tox 20.6µM*.
O=C1CN=C(c2ccccc2)c2oc3ccc(Br)cc3c2N1 was read as HepG2 viability -24.0%, TGFb inhibitor 5.7%, ATXN viability inconclusive, ATXN2 expr inh -11.1%, KB-3-1 cytotox inactive and KB-V1 MDR tox inactive.
`CC(O)(CS(=O)(=O)c1ccccc1)C(=O)Nc1ccc(C(F)(F)F)cc1` (stereo unspecified) gave HepG2 viability -17.8%, TGFb inhibitor -3.6%, ATXN viability inactive, ATXN2 expr inh -18.1%, KB-3-1 cytotox inactive and KB-V1 MDR tox 14.6µM*.
Screening CCCCn1c(N)c(N(CC(C)C)C(=O)c2cc(Br)c(Br)s2)c(=O)[nH]c1=O returned HepG2 viability -3.2%, TGFb inhibitor -5.3%, ATXN viability inconclusive, ATXN2 expr inh inconclusive, KB-3-1 cytotox inconclusive and KB-V1 MDR tox inactive.
Screening COc1ccc(CN2Cc3cnnn3-c3ccccc3C2C)cc1 (stereo unspecified) returned HepG2 viability -17.9%, TGFb inhibitor 1.5%, ATXN viability inconclusive, ATXN2 expr inh -13.8%, KB-3-1 cytotox 13µM* and KB-V1 MDR tox inconclusive.
For CCCNC(=O)c1cc2c(c(-c3cccc(-c4cc5ccccc5o4)c3)n1)[C@@H](CCO)N(C(=O)NC(C)C)C2 the results were ATXN viability inconclusive, ATXN2 expr inh 0.0%, KB-3-1 cytotox inconclusive and KB-V1 MDR tox 18.4µM*.
Screening CC(C)(C)c1ccc(C(=O)Nc2ccc(Cl)cc2C(=O)c2ccccc2)cc1 returned HepG2 viability -22.4% and TGFb inhibitor inconclusive.
For O=C(/C=C/c1ccccc1)c1c(O)n(CCc2ccccc2)c(=O)[nH]c1=O the results were HepG2 viability 1.7%, TGFb inhibitor 2.0%, ATXN viability inconclusive, ATXN2 expr inh -31.4%, KB-3-1 cytotox 14.6µM* and KB-V1 MDR tox 6.51µM*.
For CC(O)(CS(=O)(=O)c1cccc(C(F)(F)F)c1)C(=O)Nc1cccc(C(F)(F)F)c1 (stereo unspecified) the results were HepG2 viability -19.0%, TGFb inhibitor -23.6%, ATXN viability inactive, ATXN2 expr inh -15.5%, KB-3-1 cytotox inactive and KB-V1 MDR tox inactive.
`COC1C(C)OC(OC2CC(C)(O)Cc3cc4c(c(O)c32)C(=O)c2c(O)cc3c(c2C4=O)OC2OC3(C)C(O)C(N(C)C)C2O)C(OC)C1(C)OC` (stereo unspecified) gave HepG2 viability 30.0%, TGFb inhibitor 2µM*, ATXN viability inconclusive, ATXN2 expr inh inconclusive, KB-3-1 cytotox 0.461µM* and KB-V1 MDR tox inactive.
O=Nc1c(-c2ccccc2)n(O)[n+]([O-])c1-c1ccccc1 was read as HepG2 viability -26.5%, TGFb inhibitor -7.8%, ATXN viability inconclusive, KB-3-1 cytotox inactive and KB-V1 MDR tox inactive.

Compound activity deposited in PubChem BioAssay by National Center for Advancing Translational Sciences (NCATS).
